# Assay results from publication PMC7862700, “An all-to-all approach to the identification of sequence-specific readers for epigenetic DNA modifications on cytosine”.
# How the values were obtained:
# Experiment in all cases: DAPPL (digital affinity profiling via proximity ligation, sequencing); 10 mM Tris-HCl pH 7.5, 50 mM NaCl, 1 mM DTT, 4% glycerol, room temperature, 30 min; GST-TFs on glutathione beads, 16-mer random dsDNA library, 0.1% formaldehyde crosslink after washing; high values mean tight binding
# FLI1 = molecular target: T1, FLI1 (Homo sapiens, UniProt Q01543 1-452); settings: protein: recombinant; tags: N-terminal GST; dsDNA, one strand shown
# T1 sequence: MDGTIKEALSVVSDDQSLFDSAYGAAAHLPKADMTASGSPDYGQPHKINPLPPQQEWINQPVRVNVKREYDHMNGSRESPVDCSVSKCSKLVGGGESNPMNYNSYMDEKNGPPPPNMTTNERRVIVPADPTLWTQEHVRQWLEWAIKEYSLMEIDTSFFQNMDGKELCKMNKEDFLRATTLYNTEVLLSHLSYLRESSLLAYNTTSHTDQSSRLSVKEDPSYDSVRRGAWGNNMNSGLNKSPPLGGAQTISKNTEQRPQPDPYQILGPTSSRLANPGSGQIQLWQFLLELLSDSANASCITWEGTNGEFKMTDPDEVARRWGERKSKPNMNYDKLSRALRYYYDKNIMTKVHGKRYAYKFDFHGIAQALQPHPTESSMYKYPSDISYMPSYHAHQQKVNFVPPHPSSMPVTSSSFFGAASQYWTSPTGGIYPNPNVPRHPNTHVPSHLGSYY
# Outline: (§1)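 Pools were built from human transcription factors expressed in yeast as GST fusions, captured on glutathione beads and DNA-barcoded, along with a tag-only sample. Incubation with 200 nmole of a 16-mer random double-stranded DNA library lasted 30 min at room temperature in Tris/NaCl/DTT/glycerol buffer, and was followed by washing, 0.1% formaldehyde crosslinking, proximity ligation, PCR amplification and Illumina NextSeq500 sequencing. Binding signal is the quotient of each hexamer's read frequency for a factor and its frequency for the tag-only sample.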
# ELK1 = molecular target: T2, ELK1 (Homo sapiens, UniProt P19419 1-428); settings: protein: recombinant; tags: N-terminal GST; dsDNA, one strand shown
# T2 sequence: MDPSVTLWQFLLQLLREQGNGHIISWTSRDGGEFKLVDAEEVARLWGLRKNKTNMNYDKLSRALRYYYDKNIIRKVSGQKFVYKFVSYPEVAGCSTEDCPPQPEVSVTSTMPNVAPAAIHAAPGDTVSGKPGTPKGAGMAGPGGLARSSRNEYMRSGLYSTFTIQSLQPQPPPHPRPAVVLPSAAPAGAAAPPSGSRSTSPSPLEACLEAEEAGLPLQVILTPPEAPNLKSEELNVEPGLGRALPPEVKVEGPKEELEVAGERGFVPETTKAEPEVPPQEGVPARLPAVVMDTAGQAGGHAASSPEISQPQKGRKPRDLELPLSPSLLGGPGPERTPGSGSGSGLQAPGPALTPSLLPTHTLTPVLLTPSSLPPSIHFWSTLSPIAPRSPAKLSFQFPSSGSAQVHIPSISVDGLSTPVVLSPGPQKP
# Outline: as §1
# GABPA = molecular target: T3, GABPA (Homo sapiens, UniProt Q06546 1-454); settings: protein: recombinant; tags: N-terminal GST; dsDNA, one strand shown
# T3 sequence: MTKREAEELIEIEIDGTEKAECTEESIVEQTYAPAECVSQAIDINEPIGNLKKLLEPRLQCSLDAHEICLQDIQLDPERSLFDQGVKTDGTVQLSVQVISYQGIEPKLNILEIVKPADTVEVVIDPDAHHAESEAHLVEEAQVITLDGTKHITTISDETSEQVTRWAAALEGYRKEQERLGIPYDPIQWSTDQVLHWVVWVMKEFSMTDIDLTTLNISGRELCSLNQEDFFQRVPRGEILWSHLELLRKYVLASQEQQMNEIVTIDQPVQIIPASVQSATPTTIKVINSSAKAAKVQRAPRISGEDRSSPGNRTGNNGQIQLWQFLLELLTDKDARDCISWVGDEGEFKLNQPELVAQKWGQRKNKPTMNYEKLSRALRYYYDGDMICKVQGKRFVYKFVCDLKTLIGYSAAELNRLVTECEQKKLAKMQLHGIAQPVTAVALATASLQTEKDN
# Outline: as §1
# ERG = molecular target: T4, ERG (Homo sapiens, UniProt P11308 1-479); settings: protein: recombinant; tags: N-terminal GST; dsDNA, one strand shown
# T4 sequence: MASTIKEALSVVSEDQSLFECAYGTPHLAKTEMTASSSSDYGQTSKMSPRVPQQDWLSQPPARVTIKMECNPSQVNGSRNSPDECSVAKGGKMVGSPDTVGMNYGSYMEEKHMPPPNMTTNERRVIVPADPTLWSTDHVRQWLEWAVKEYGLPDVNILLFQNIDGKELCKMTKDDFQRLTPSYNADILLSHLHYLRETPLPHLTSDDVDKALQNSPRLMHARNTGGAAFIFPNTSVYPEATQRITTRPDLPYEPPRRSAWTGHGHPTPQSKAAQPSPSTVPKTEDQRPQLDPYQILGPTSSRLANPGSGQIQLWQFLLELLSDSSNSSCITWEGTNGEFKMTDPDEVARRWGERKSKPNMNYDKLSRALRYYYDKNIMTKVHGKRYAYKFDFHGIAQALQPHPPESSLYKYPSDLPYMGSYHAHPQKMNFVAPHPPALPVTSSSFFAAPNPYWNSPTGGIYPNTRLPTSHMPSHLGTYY
# Outline: as §1
# ELF1 = ELF1 (Homo sapiens, UniProt P32519 1-619); settings: protein: recombinant; tags: N-terminal GST; dsDNA, one strand shown
# Outline: as §1
# EHF = molecular target: T5, EHF (Homo sapiens, UniProt Q9NZC4 1-300); settings: protein: recombinant; tags: N-terminal GST; dsDNA, one strand shown
# T5 sequence: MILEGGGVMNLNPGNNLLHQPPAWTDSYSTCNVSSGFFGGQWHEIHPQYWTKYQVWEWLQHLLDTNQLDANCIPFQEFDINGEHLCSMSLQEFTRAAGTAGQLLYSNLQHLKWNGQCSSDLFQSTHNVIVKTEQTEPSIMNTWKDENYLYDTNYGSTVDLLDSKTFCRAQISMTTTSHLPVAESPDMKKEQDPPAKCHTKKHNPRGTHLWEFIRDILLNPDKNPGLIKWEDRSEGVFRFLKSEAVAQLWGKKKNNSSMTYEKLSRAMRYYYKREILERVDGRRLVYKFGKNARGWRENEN
# Outline: as §1
# SPI1 = SPI1 (Homo sapiens, UniProt P17947 1-270); settings: protein: recombinant; tags: N-terminal GST; dsDNA, one strand shown
# Outline: as §1
# SPIB = SPIB (Homo sapiens, UniProt Q01892 1-262); settings: protein: recombinant; tags: N-terminal GST; dsDNA, one strand shown
# Outline: as §1
# ELK3 = molecular target: T6, ELK3 (Homo sapiens, UniProt P41970 1-407); settings: protein: recombinant; tags: N-terminal GST; dsDNA, one strand shown
# T6 sequence: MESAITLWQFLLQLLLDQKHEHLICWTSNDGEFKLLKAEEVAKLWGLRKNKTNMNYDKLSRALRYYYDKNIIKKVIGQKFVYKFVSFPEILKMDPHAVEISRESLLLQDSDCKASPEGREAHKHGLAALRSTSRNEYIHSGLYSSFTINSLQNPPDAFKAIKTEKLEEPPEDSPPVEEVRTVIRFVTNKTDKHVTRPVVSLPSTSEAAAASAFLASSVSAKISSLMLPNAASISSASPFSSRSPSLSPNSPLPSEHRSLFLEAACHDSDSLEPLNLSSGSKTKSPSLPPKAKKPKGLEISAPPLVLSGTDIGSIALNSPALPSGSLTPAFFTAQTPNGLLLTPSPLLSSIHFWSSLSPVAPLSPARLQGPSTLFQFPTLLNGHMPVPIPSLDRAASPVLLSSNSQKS
# Outline: as §1
# FEV = molecular target: T7, FEV (Homo sapiens, UniProt Q99581 1-238); settings: protein: recombinant; tags: N-terminal GST; dsDNA, one strand shown
# T7 sequence: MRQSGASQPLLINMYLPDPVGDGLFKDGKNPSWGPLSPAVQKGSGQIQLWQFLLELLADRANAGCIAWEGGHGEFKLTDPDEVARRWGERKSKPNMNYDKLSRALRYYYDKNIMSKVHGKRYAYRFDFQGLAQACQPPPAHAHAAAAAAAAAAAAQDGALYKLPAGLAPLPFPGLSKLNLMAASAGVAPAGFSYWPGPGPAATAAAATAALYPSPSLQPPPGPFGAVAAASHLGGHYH
# Outline: as §1
# ETV5 = ETV5 (Homo sapiens, UniProt P41161 1-510); settings: protein: recombinant; tags: N-terminal GST; dsDNA, one strand shown
# Outline: as §1
# HSF1 = HSF1 (Homo sapiens, UniProt Q00613 1-529); settings: protein: recombinant; tags: N-terminal GST; chain copies: 3; dsDNA, one strand shown
# Outline: as §1
# SPIC = molecular target: T8, SPIC (Homo sapiens, UniProt Q8N5J4 1-248); settings: protein: recombinant; tags: N-terminal GST; dsDNA, one strand shown
# T8 sequence: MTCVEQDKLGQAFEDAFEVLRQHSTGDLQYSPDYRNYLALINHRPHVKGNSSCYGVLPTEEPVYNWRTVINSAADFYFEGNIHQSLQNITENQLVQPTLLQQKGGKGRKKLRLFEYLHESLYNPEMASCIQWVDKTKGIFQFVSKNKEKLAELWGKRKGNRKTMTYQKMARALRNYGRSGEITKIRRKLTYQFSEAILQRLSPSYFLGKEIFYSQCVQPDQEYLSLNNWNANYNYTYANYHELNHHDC
# Outline: as §1
# ELF4 = ELF4 (Homo sapiens, UniProt Q99607 1-663); settings: protein: recombinant; tags: N-terminal GST; dsDNA, one strand shown
# Outline: as §1
# ELK4 = molecular target: T9, ELK4 (Homo sapiens, UniProt P28324-2 1-405); settings: protein: recombinant; tags: N-terminal GST; dsDNA, one strand shown
# T9 sequence: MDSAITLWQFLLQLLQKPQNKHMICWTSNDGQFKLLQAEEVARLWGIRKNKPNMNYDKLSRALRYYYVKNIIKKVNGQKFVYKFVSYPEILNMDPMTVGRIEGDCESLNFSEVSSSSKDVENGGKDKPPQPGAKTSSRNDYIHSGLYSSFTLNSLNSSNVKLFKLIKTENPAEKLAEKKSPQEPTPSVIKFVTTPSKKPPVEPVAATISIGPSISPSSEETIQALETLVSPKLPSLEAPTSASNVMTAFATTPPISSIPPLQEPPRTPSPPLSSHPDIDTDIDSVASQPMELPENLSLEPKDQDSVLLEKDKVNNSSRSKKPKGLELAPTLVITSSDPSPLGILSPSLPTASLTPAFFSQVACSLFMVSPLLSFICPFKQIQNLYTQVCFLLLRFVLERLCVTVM
# Outline: as §1
# ETV2 = molecular target: T10, ETV2 (Homo sapiens, UniProt O00321 1-342); settings: protein: recombinant; tags: N-terminal GST; dsDNA, one strand shown
# T10 sequence: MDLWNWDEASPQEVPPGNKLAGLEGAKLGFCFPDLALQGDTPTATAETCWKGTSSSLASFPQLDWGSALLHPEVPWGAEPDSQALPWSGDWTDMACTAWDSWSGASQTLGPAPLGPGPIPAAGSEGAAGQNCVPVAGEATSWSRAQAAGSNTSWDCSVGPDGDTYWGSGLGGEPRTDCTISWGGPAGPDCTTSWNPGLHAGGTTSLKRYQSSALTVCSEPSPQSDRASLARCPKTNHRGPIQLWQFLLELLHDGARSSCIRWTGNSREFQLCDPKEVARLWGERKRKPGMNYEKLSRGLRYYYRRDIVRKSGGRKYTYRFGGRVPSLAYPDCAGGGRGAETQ
# Outline: as §1
# ELF3 = molecular target: T11, ELF3 (Homo sapiens, UniProt P78545 1-371); settings: protein: recombinant; tags: N-terminal GST; dsDNA, one strand shown
# T11 sequence: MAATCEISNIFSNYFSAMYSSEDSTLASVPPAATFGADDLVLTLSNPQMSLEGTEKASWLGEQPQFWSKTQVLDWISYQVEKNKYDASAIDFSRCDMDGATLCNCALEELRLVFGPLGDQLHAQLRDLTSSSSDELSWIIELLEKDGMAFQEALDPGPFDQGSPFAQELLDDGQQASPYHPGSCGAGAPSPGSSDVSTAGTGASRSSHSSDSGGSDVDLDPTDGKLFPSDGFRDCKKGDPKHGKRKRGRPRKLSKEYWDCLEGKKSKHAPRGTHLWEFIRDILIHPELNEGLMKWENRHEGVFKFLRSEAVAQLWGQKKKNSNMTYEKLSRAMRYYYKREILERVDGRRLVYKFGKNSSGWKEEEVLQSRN
# Outline: as §1
# CRX = CRX (Homo sapiens, UniProt O43186 1-299); settings: protein: recombinant; tags: N-terminal GST; dsDNA, one strand shown
# Outline: as §1
# ETV1 = ETV1 (Homo sapiens, UniProt P50549 1-477); settings: protein: recombinant; tags: N-terminal GST; dsDNA, one strand shown
# Outline: as §1
# Sequence of ETV1 (P50549 whole entry): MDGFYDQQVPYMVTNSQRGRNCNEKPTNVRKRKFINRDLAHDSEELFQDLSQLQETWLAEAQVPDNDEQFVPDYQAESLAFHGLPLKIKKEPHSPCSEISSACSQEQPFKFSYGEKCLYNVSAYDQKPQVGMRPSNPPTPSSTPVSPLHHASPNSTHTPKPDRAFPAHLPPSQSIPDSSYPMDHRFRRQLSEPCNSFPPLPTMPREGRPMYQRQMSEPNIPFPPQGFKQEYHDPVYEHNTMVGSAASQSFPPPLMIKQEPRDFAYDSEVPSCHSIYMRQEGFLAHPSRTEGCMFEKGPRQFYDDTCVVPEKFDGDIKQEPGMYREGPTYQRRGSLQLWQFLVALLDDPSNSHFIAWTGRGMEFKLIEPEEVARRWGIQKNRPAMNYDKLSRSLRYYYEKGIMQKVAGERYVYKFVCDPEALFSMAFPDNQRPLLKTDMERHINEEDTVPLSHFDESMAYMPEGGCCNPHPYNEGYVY
# Sequence of CRX (O43186 whole entry): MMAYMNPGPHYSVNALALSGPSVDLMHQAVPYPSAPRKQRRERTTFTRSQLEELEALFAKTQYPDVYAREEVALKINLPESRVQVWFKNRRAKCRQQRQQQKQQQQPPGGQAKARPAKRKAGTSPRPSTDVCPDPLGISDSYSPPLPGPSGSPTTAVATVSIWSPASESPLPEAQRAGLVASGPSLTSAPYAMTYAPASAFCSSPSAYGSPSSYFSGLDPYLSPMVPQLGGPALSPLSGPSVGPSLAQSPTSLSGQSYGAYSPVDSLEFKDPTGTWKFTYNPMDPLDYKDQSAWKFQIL
# Sequence of SPIB (Q01892 whole entry): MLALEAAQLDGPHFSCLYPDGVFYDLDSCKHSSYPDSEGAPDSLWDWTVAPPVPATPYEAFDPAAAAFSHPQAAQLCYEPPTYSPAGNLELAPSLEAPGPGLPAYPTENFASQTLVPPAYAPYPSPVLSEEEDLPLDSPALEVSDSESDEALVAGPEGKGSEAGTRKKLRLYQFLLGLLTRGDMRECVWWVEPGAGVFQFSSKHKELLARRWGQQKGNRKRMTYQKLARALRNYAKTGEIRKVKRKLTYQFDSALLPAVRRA
# Sequence of HSF1 (Q00613 whole entry): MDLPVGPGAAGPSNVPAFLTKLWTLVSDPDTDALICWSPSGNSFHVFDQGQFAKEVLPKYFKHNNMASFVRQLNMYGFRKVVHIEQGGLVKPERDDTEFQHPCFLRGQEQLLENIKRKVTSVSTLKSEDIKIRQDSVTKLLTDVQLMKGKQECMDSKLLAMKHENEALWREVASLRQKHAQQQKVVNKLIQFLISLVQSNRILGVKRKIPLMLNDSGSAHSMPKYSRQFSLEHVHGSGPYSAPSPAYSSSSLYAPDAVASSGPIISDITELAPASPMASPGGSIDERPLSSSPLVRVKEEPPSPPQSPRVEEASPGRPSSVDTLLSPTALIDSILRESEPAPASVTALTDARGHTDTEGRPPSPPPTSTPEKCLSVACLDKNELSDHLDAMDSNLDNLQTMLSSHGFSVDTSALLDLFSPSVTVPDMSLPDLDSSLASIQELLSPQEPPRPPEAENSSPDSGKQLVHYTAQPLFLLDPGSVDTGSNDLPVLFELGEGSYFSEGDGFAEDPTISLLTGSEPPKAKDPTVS
# Sequence of ETV5 (P41161 whole entry): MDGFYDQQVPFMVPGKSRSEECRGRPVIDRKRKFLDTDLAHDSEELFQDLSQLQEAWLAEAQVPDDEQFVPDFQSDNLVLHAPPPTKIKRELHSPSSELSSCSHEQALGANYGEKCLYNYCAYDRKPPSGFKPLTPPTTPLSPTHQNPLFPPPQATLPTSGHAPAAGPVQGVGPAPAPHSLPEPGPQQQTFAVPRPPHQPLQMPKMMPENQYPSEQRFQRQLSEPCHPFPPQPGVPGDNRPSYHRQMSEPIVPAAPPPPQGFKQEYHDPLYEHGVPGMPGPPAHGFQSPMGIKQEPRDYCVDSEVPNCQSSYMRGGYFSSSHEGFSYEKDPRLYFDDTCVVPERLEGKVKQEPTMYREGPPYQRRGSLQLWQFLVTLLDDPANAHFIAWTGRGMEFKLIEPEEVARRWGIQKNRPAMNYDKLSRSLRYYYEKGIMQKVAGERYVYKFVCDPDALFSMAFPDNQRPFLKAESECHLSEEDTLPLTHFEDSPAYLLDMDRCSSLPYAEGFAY
# Sequence of ELF1 (P32519 whole entry): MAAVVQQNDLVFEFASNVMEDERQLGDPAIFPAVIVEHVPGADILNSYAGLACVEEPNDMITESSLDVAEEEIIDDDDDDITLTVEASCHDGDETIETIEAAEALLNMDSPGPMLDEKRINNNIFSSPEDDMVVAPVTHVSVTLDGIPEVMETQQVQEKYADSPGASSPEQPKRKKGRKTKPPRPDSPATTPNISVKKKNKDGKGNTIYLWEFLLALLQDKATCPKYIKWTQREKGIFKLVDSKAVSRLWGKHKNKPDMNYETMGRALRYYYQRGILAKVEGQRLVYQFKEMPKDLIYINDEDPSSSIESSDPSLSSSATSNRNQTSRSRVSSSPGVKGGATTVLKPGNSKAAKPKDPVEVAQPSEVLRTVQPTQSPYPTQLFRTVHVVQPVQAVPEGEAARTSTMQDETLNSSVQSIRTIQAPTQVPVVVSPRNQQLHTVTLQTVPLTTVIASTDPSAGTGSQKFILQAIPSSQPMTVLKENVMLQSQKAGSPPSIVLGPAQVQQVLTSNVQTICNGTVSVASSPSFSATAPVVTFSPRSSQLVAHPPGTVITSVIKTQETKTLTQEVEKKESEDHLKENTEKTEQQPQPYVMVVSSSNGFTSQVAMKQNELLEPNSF
# Sequence of ELF4 (Q99607 whole entry): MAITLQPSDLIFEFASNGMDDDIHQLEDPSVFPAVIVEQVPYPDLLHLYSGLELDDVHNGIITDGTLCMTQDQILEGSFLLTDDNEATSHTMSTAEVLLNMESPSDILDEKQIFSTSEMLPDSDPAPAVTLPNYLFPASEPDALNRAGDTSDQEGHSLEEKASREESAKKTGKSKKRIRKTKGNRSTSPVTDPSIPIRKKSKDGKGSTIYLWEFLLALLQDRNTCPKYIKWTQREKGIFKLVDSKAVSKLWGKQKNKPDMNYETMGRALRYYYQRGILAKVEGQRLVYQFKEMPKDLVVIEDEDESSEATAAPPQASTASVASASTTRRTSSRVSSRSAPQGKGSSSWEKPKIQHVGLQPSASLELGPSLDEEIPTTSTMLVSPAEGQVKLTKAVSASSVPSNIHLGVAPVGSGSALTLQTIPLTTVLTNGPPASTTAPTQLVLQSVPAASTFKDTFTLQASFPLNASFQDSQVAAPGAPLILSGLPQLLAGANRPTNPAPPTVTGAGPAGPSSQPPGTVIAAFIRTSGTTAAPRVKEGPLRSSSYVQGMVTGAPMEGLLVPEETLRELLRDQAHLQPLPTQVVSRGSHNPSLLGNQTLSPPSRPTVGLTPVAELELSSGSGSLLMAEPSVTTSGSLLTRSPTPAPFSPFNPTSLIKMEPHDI
sequence,measurement,setting,value
ACCTCC,binding signal,FLI1,"1.38 fold enrichment (6-mer frequency, TF over GST control)"
same,binding signal,ELK1,"1.42 fold enrichment (6-mer frequency, TF over GST control)"
same,binding signal,GABPA,"1.43 fold enrichment (6-mer frequency, TF over GST control)"
same,binding signal,ERG,"1.36 fold enrichment (6-mer frequency, TF over GST control)"
same,binding signal,ELF1,"1.44 fold enrichment (6-mer frequency, TF over GST control)"
same,binding signal,EHF,"1.31 fold enrichment (6-mer frequency, TF over GST control)"
same,binding signal,SPI1,"1.31 fold enrichment (6-mer frequency, TF over GST control)"
same,binding signal,SPIB,"1.4 fold enrichment (6-mer frequency, TF over GST control)"
same,binding signal,ELK3,"1.46 fold enrichment (6-mer frequency, TF over GST control)"
same,binding signal,FEV,"1.42 fold enrichment (6-mer frequency, TF over GST control)"
same,binding signal,ETV5,"1.43 fold enrichment (6-mer frequency, TF over GST control)"
same,binding signal,HSF1,"1.11 fold enrichment (6-mer frequency, TF over GST control)"
same,binding signal,SPIC,"1.45 fold enrichment (6-mer frequency, TF over GST control)"
same,binding signal,ELF4,"1.44 fold enrichment (6-mer frequency, TF over GST control)"
same,binding signal,ELK4,"1.45 fold enrichment (6-mer frequency, TF over GST control)"
same,binding signal,ETV2,"1.4 fold enrichment (6-mer frequency, TF over GST control)"
same,binding signal,ELF3,"1.14 fold enrichment (6-mer frequency, TF over GST control)"
same,binding signal,CRX,"1.08 fold enrichment (6-mer frequency, TF over GST control)"
same,binding signal,ETV1,"1.4 fold enrichment (6-mer frequency, TF over GST control)"
